Activity calls are given as the source filed them.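 How the source made its calls: active means growth inhibition above 50% at the single 2 µM test dose, taken to imply half-maximal potency below 2 µM; inactive means the rest.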
experiment: antimalarial activity against Dd2 strain (AID 2302);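 further: 0% = DMSO untreated growth and 100% = chloroquine plus artemisinin killed control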; settings: P. falciparum Dd2 in RBCs, LDH growth readout, 72 h; at 2 µM; stronger effect = higher value

Structure (SMILES)	growth inhibition
COc1cc2nc(C)nc(Nc3ccc(Oc4ccccc4)cc3)c2cc1OC	72% (active)
Cc1ccc(CN(Cc2ccc(C(=O)N(C)C)cc2)Cc2ccc3c(c2)OCCO3)cc1C	87% (active)
Cc1cc(CN2CC[C@H](NC(=O)c3ccc(Cl)c(Cl)c3)C2)ccc1OCCCN(C)C	35% (inactive)
O=C(Nc1cccc(-c2csc(-c3nc4ccccc4[nH]3)c2)c1)c1ccoc1	67% (active)
CCC[C@@H]([C@@H](CC1CCCCC1)C(=O)NC(C(=O)Nc1nccs1)C(CC)c1ccccc1)N(O)C=O (stereo not given in full)	19% (inactive)
FC(F)(F)c1ccc2nc(-c3ccc(-c4ccc(CNCc5cnn(-c6ccccc6)n5)cc4)s3)[nH]c2c1	89% (active)
CN1CCN(CC(=O)Nc2cccc(-c3cccc(-c4nc5ccc(F)cc5[nH]4)c3)c2)CC1	98% (active)
CN(C)c1ccc(CN2CCC(NC(=O)c3ccc(-c4ccc(N(C)C)cc4)s3)CC2)cc1	21% (inactive)
CN1CCC(NCc2cccc(-c3ccc(S(=O)(=O)NCCN4CCCC4)s3)c2)CC1	1% (inactive)
CC(C)Oc1cccc(-c2ccc(C(=O)NCC3CCCN(Cc4cccc(C(F)(F)F)c4)C3)s2)c1 (stereo not given)	28% (inactive)
Cc1cc(NN=Cc2ccc(F)cc2)c2cccc(C)c2n1	99% (active)
N#Cc1cccc(Nc2nccc(NCC(O)c3ccc(C(F)(F)F)cc3)n2)c1 (stereo not given)	98% (active)
NC(=NCCc1ccccc1Cl)c1ccc2ccccc2c1	11% (inactive)
CCOC(=O)c1cncc(/C=C/c2cc(C)cnc2N)c1	3% (inactive)
O=[N+]([O-])c1cccc(CNCC2CCN(Cc3ccc(C(F)(F)F)cc3)CC2)c1	23% (inactive)
CCOC(=O)COc1cccc(CNc2ccc3nc(N)nc(N)c3c2)c1	99% (active)
CS(=O)(=O)c1ccc(CCNCc2ccc(-c3ccc(CN(C(=O)C4CCCC4)C4CCN(Cc5ccccc5)CC4)cc3)nc2)cc1	20% (inactive)
CNS(=O)(=O)CCNCc1ccc(-c2ccc3ncnc(Nc4ccc(OCc5ccccc5)cc4)c3c2)o1	26% (inactive)
CC(C)c1ccc(NC(=O)c2ccc(C(=O)NCC3CCN(CC4CCCCC4)CC3)cc2)cc1	18% (inactive)
CCCNCc1ccc(-c2ccc(CN(CCOC)C(=O)c3cscn3)cc2)nc1	16% (inactive)

Structure (SMILES)	growth inhibition
CCNc1cc(C(=O)N[C@@H](Cc2ccccc2)[C@H](O)CN[C@H](C)C(C)(C)C)cc(N2CCCCS2(=O)=O)c1	41% (inactive)
O=C(Nc1ccc(C(=O)N2CCN(CCN3CCN(c4cccc(C(F)(F)F)c4)CC3)CC2)cc1)c1ccc(C(F)(F)F)cc1	28% (inactive)
O=C(/C=C/c1ccc(Cl)c(Cl)c1)N1CCN(C(=O)Nc2ccc(C(F)(F)F)cc2)CC1	101% (active)
Cc1[nH]c(C)c(-c2ccc(-c3ccc(F)cc3)nc2)c(=O)c1Br	96% (active)
Cc1nc(N)nc(N)c1OCCCOc1ccccc1Br	96% (active)
FC(F)(F)c1ccc2nc(-c3cccc(-c4ccc(CNCC5CCCO5)cc4)c3)[nH]c2c1 (stereo not given)	99% (active)
Cc1noc(C)c1-c1cccc(CNCc2ccc(-c3ccc(-c4nc5c(C)cccc5[nH]4)cc3)cc2)c1	95% (active)
Cc1cc(C2CCN(CCCCNC(=O)c3ccc(-c4ccc(C(F)(F)F)cc4)cc3)CC2)c(C)cc1OCCO	3% (inactive)
COC(=O)c1cccc(CN(CCC(O)(C(F)(F)F)C(F)(F)F)C(=O)CC2CCCC2)c1	53% (active)
Cc1[nH]c(C)c(-c2ccc(-c3ccccc3C(F)(F)F)nc2)c(=O)c1Br	96% (active)
CCNc1cc(C(=O)N[C@@H](Cc2ccccc2)[C@H](O)CNCc2cc(C#N)ccc2OC)cc(N2CCCC2=O)c1	51% (active)
CO/C(=C\C=C\c1cc2cc(Cl)c(Cl)cc2[nH]1)C(=O)NCCCNC12CC3CC(CC(C3)C1)C2	76% (active)
O=c1[nH]c2ccc(Nc3nccc(NCCc4ccccc4)n3)cc2[nH]1	6% (inactive)
COc1ccc2nccc([C@@H](O)CN3CCC(NCc4ccc5c(c4)NC(=O)CO5)CC3)c2c1	6% (inactive)
CCOC(=O)c1ccc(NC(=O)Nc2ccc(-c3ccc(-c4nc5ccc(C(F)(F)F)cc5[nH]4)cc3)cc2)cc1	52% (active)
Cc1cccc2[nH]c(-c3ccc(-c4cccc(CN5CCCC5CN)c4)cc3)nc12 (stereo not given)	32% (inactive)
COc1ccc(NC(=O)/C=C/c2ccccc2Cl)cc1OCCN1CCC(N2CCCCC2)CC1	49% (inactive)
COc1cc(C2=NN(S(=O)(=O)c3c(Cl)cc(Cl)cc3Cl)CCCC2)ccc1Cl	97% (active)
CC(C)NCc1ccc(-c2cccc(NC(=O)c3ccc(F)cc3)c2)cc1	7% (inactive)
CCCc1ccc(C(=O)N2[C@@H](c3nccs3)[C@@H](C(N)=O)C[C@@]2(CC(C)C)C(=O)O)cc1	80% (active)

From PubChem BioAssay
